Measured values: ChEMBL document CHEMBL3433997, “St. Jude Leishmania screening dataset” (2016)

What follows are compounds tested against Solute carrier family 2, facilitated glucose transporter member 1 (Homo sapiens) (UniProt P11166) (assay: ST_JUDE_LEISH: Cytotoxicity at 2uM final concentration against transgenic Leishmania Mexicana promastigotes LmGLUT1 that are glucose transport deficient and complemented with the human glucose transporter GLUT1. Activity is measured by DNA content using SYBR green in vitro).
Chain of Solute carrier family 2, facilitated glucose transporter member 1 (Homo sapiens) (P11166 whole entry): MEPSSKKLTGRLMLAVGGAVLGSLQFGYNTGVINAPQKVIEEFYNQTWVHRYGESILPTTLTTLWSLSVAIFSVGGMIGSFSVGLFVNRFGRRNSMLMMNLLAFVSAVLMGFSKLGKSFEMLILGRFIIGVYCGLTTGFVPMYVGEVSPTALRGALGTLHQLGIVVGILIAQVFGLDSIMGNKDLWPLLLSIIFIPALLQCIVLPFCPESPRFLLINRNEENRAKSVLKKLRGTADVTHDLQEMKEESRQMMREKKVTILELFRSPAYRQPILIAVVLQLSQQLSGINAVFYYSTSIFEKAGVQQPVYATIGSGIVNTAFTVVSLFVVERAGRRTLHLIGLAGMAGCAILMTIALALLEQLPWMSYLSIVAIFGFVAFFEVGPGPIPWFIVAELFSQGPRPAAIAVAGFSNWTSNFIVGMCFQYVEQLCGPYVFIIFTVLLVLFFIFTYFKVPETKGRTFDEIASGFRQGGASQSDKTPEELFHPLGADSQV
Assay type: functional
Compound `CCCn1c(Sc2ccc(C#N)c([N+](=O)[O-])c2)nnc1-c1cc(OC)cc(OC)c1` has an inhibition of 0.5%. Compound `CCOc1ccc2[nH]c(C)cc(=NN=Cc3ccccc3F)c2c1` has an inhibition of 4%. For `COc1ccc(-c2nnc(Sc3ccc(C#N)c([N+](=O)[O-])c3)n2CCC(C)C)cc1`, the inhibition was 5.19%. Work on `CC(C)CNCc1ccc(-c2ccc(CN(CCCN3CCN(C)CC3)C(=O)CCC3CCCC3)cc2)cc1` yielded an inhibition of 55.1%. Compound `CN(C)CCNCc1cccc(-c2ccc3c(Nc4cc(O)c(Cl)cc4F)ccnc3c2)c1` has an inhibition of 3.57%. With `CCCCCCN1CCCN(Cc2ccc(C(=O)Nc3ccc(CCC)cc3)cc2)CC1` the inhibition was 9.31%. Compound `O=[N+]([O-])c1cccc(CNC2CCN(Cc3ccc(Cl)c(Cl)c3)CC2)c1` has an inhibition of 7.37%. Work on `COc1ccc2nccc(N3CCC(NCCNS(=O)(=O)c4ccc5c(c4)NC(=O)CS5)C3)c2n1` (stereo not given) yielded an inhibition of -1.11%. `COc1cccc2[nH]c(NCCCNCc3cc(Br)cc(Br)c3)nc12` showed an inhibition of 3.51%. In the case of `O=C(/C=C/c1ccc(Cl)c(Cl)c1)NCCCCCN1CCCN(C(=S)Nc2ccc(Cl)cc2)CC1`, the inhibition is reported as 1.38%. `CCCNCc1ccc(-c2ccc(CN(CCOC)C(=O)c3ccc([N+](=O)[O-])c(C)c3)cc2)nc1` was tested, and the inhibition was 3.77%. Compound `CCCCCc1cc(OC(C)=O)c2c(c1)OC(C)(C)C=C2C1=CCN(Cc2ccccc2)CC1` has an inhibition of 1.74%. `CCOC(=O)c1cc(C(=O)OC)c2ccccn12` gave an inhibition of 2.17%. `NC1CCN(c2nc(NCCCc3ccc(O)cc3)nc(NCc3ccccc3-c3ccc(C(F)(F)F)cc3)n2)CC1` was tested, and the inhibition was 1.49%. Compound `CC(C)C[C@H](NC(=O)c1ccc(OCCN2CCOCC2)cc1)C(=O)N[C@H](/C=N/N(C)C(=O)c1ccccc1)CCc1ccccc1` has an inhibition of 3.84%. With `CC1(C)NC(N)=NC(=N)N1OCCSc1ccccc1` the inhibition was 2.9%. Work on `Cc1cc(N[C@@H](Cc2ccccc2)C(=O)NCc2cccc(F)c2)nc(NCCc2cccnc2)n1` yielded an inhibition of 10.4%. Work on `O=C(Nc1cccc(-c2nn3ccccc3c2-c2ccnc(Nc3cccc(F)c3)n2)c1)C1CCCCC1` yielded an inhibition of 1.19%. `N#CC1(c2ccccc2)CCN(c2nc(NCCCN3CCCC3=O)nc(N3CCCC4CCCCC43)n2)CC1` (stereo not given) was tested, and the inhibition was 2.11%. `O=C(/C=C/c1ccc([N+](=O)[O-])cc1)N1CCC(NS(=O)(=O)c2ccc(F)cc2)CC1` was tested, and the inhibition was 6%. `CCN(CC)CCN(CCN(CC)CC)c1ccc2c(c1)Sc1c(Cl)ccc(Cl)c1S2` gave an inhibition of 1.42%. With `O=c1cc(NCCCNCc2cccc(C(F)(F)F)c2Cl)[nH]c2ccccc12` the inhibition was 3.39%. Compound `Cc1cccc(N2C(N)=NC(N)=NC2(C)C)c1C` has an inhibition of 0.74%. For `N#Cc1ccc(/C=C/C(=O)NCCCCCN2CCCN(C(=O)Nc3ccc(Cl)c(C(F)(F)F)c3)CC2)cc1`, the inhibition was 1.18%. For `CCOc1cc(C)ccc1C1CCN(CCCCNC(=O)c2ccc(-c3ccc(C(F)(F)F)cn3)cc2)CC1`, the inhibition was 10.4%. With `COc1ccc(Nc2nccc(N3CCC(NC(=O)Nc4cccc(OC)c4)C3)n2)cc1` (stereo not given) the inhibition was 0.29%. Compound `CN(C)CCCNCc1ccc(-c2ccc(C(F)(F)F)cc2)cc1` has an inhibition of 5.63%. `Cc1[nH]c(C)c(-c2ccc(CCc3cccc(C(F)(F)F)c3)nc2)c(=O)c1Cl` showed an inhibition of 2.83%. `COc1cccc(NC(=O)NC2CCN(CCCCCNC(=O)/C=C/c3ccc(Cl)c(Cl)c3)CC2)c1` was tested, and the inhibition was 0.13%. `COc1ccc2nccc([C@@H](O)CN3CCC(NC(=O)C(=Cc4ccc(C#N)cc4)c4ccc(-c5ccccc5)cc4)CC3)c2c1` gave an inhibition of 1.28%. Compound `CC(=O)c1cccc2cc(C(=O)NC3CCC(CCN4CCc5ccc(C#N)cc5C4)CC3)[nH]c12` (stereo not given) has an inhibition of 2.35%. For `CC(C)(CNCc1cc(Cl)cc(Cl)c1)c1nc(-c2ccnc(N)n2)c(-c2ccc(Cl)c(O)c2)[nH]1`, the inhibition was -0.09%. For `NC(=O)c1cccc(Nc2nccc(Nc3ccc(Oc4ccc5ccccc5c4)cc3)n2)c1`, the inhibition was 5.67%. `COc1ccc2ncc(C#N)c(CCN3C4CCC3CC(NCc3ccc5c(n3)NC(=O)CS5)C4)c2c1` (stereo not given) gave an inhibition of 4.35%. Work on `CCN(CCCN1CCCCC1)c1cc(C)nc(Nc2ccc(OC)cc2)n1` yielded an inhibition of -2.3%. `CC(Cc1ccc(NC(=O)c2ccc(CNCCc3ccccc3)cc2)cc1)NCCc1cccc(Cl)c1` (stereo not given) was tested, and the inhibition was 68.9%. `CCc1c[nH]c2c(N(c3ccccc3)S(C)(=O)=O)cc(C(=O)N[C@@H](Cc3ccccc3)[C@H](O)CNCc3cccc(C(F)(F)F)c3)cc12` gave an inhibition of 1.52%. For `CCn1cc(-c2cc(C(=O)Nc3ccc(OC)cc3C)c3ccccc3n2)c(C)n1`, the inhibition was 7.19%. With `CO/C(=C\C=C\c1cc2cc(Cl)c(Cl)cc2[nH]1)C(=O)NC1CC(C)N(C)C(C)C1` (stereo not given) the inhibition was -2.9%. `C(=NN=c1cc[nH]c2ccccc12)c1ccncc1` gave an inhibition of 3.99%.
